Bioassay records deposited in PubChem by National Center for Advancing Translational Sciences (NCATS).
Luc counter = Counterscreen for Luciferase (Kinase-Glo TM) Inhibition; Kinase-Glo luciferase, ATP luminescence, 8 min; AID 1379, 2008; Luciferin 4-monooxygenase (Photuris pensylvanica), Q27757; 200,000 compounds, 0.28% hits; Potency, µM (top dose mostly 38.3 µM), without a hit: at the top dose activity change, negative = inhibition, actives largely listed as inhibitors; also: % is scaled to controls: 0 for no effect and ±100 for the full control effect; nearly all actives have a fitted effect of over 60% in size
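Luminescence was the read-out, taken after 8-minute incubation at ambient temperature. Luciferase turned over luciferin with 10 uM ATP in imidazole pH 7.2 buffer containing KCl, MgCl2, Tween 20 and BSA.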
SMN2 splice up = qHTS Assay for Enhancers of SMN2 Splice Variant Expression | 210,000 compounds, 2.8% hits | AID 1458, 2008 | Potency, µM (top dose mostly 46.1 µM), inactives show top-dose activity change, positive = activation, most hits filed as activators | HEK293 SMN2-luciferase splicing reporter, luminescence, 30-36 h; also: % of control where 0% means no effect; nearly all actives have a fitted effect of over 55% in size
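qHTS luciferase splicing reporter: luminescence rises when SMN2 exon 7 is included in transfected HEK293 cells. Compound exposure lasted 30-36 h at 37C, with 4.5 mM final sodium butyrate as control, followed by a ONE-Glo read.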
FLuc modulator = qHTS profiling assay for firefly luciferase inhibitor/activator using purifed enzyme and Km concentrations of substrates (counterscreen for miR-21 project). 360,000 compounds, 6.9% hits. Potency, µM (top dose mostly 57.5 µM), for inactives: top-dose activity change, negative = inhibition, most hits filed as inhibitors. purified FLuc, Km substrates, luminescence inhibition. Luciferin 4-monooxygenase (Photinus pyralis), P08659;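 also: plate controls were vehicle for no effect and reference inhibitor for full effect; nearly all actives have a fitted effect of over 55% in size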
Target sequence (P08659 whole entry, looked up): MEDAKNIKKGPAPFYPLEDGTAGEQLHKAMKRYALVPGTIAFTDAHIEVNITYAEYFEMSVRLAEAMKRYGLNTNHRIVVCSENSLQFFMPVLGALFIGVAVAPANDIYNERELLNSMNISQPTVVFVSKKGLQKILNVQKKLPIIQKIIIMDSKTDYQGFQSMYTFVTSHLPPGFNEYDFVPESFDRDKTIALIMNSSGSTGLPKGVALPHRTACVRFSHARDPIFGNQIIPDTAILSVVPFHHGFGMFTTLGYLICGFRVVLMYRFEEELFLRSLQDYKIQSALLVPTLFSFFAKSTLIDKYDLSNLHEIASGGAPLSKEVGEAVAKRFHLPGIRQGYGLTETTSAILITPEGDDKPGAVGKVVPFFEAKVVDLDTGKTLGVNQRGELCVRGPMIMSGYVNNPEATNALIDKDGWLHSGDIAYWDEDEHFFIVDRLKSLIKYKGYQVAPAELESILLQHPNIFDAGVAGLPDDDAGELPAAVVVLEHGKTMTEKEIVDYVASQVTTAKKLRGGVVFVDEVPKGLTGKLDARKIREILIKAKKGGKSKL
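Biochemical qHTS of compounds, final roughly 60 µM downward over six points, against 10 nM purified firefly luciferase using Km concentrations of substrates (10 uM D-luciferin, 10 uM ATP) in Tris acetate pH 7.5 buffer; luminescence output.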
ELG1 genotoxic = qHTS screen for small molecules that induce genotoxicity in human embryonic kidney (HEK293T) cells expressing luciferase-tagged ELG1; Potency, µM (series often up to 46 µM), without a hit: top-dose activity change, positive = activation, most hits filed as activators; HEK293T ELG1-luciferase reporter, luminescence, 16 h; AID 504466, 2011; 330,000 compounds, 1.3% hits; also: % of control where 0% means no effect; nearly all actives have a fitted effect of over 60% in size
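Genotoxicity was scored as increased ELG1-luciferase reporter signal, measured by ONE-Glo luminescence (30 min, room temperature). Compound or vehicle exposure of the HEK293T reporter cells lasted 16 hr at 37°C.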
Rab9 promoter act = qHTS Assay for Rab9 Promoter Activators | 320,000 compounds, 2.8% hits | AID 485297, 2010 | Potency, µM (series often up to 9.22 µM), inactives show at the highest dose activation, negative = inhibition, actives largely listed as activators | Huh7 Rab9 promoter-luciferase reporter, luminescence, 24 h; also: % of control where 0% means no effect; nearly all actives have a fitted effect of over 60% in size
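Luciferase signal after 10 min detection reagent at ambient indicates Rab9 promoter upregulation; stably transfected Huh7 cells were treated 24 h with compound in DMSO at 37 °C, 5% CO2.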
NPC1 prom act = qHTS Assay for NPC1 Promoter Activators | Potency, µM (titrated, usually from 9.22 µM), for inactives: at the highest dose activation, most hits filed as activators | Huh7 NPC1 promoter luciferase reporter, 24 h | 320,000 compounds, 2.4% hits; also: % of control where 0% means no effect; nearly all actives have a fitted effect of over 60% in size
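Huh7 reporter cells (NPC1 promoter driving luciferase) are dosed with compound for 24 h at 37 °C, 5% CO2; luciferase detection reagent is then added and luminescence measured after 10 min at ambient temperature.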
Active calls of the source: *; ? = inconclusive; . = no result given; [ ] = dose if it differs, or a comment. A selection: hits, their analogues and other compounds. The true share with any hit is near 7.3%. Calls follow the shape of the dose curve; as a rule, active = well fitted curve in the direction sought with a large enough effect; inconclusive = small, poorly fitted or top-dose-only effect, or another doubt; inactive = no such curve, though single readings can be large; an effect the other way counts as inactive or inconclusive. Potency is read from the fitted curve at half-maximal effect.

SMILES	Luc counter	SMN2 splice up	FLuc modulator	ELG1 genotoxic	Rab9 promoter act	NPC1 prom act
O=[N+]([O-])c1ccc(S(=O)(=O)Nc2cccc(-c3ccc(N4CCOCC4)nn3)c2)cc1	.	.	3.38µM*	?	27.4%	?
C=CCc1c(C)nc2nc(SCC(=O)Nc3ccc(OCC)cc3)nn2c1C	.	.	-1.4%	.	.	.
COc1ccccc1/C=N/N(C(C)=O)c1nc(-c2ccc(F)cc2)cs1	2.6%	?	-0.4%	?	6.31µM*	?
Cc1ccc(-c2cn3c(n2)sc2cc(C(=O)NC4CCCCC4)ccc23)cc1	.	.	0.4%	.	.	.
CCCN(C(=O)Cn1cnc2sc(C)c(S(=O)(=O)N3CCN(c4ncccn4)CC3)c2c1=O)c1cccc(C)c1	.	3.2%	-2.6%	.	.	.
O=C(Cc1ccccc1)Nc1nc(-c2ccc(F)c(F)c2)cs1	.	.	?	-6.8%	8.6%	-3.8%
O=C(Nc1ccc(F)cc1)Nc1ccc2c(c1)CCC2	.	.	?	?	2.24µM*	2.51µM*
Cc1ccc2oc(C(=O)N(Cc3ccncc3)CC3CCCO3)c(C)c2c1 (stereo not drawn)	.	.	10.7µM*	?	?	?
COCCNC(=O)CSc1ccc(-c2nc3ccccc3[nH]2)cn1	.	.	?	0.7%	4.5%	-6.3%
O=C(O)C1CC(=O)N(c2ccc(OCc3ccc(Cl)cc3Cl)cc2)C1 (stereo not drawn)	20.1%	9.7%	16.9µM*	2.3%	-5.2%	-2.0%
CCOC(=O)N1CCN(c2ccc(C(=O)CC)cc2F)CC1	-0.6%	-11.2%	-1.0%	7.3%	-4.3%	0.2%
CN1/C(=C\C=N\O)C(C)(C)c2ccccc21	4.3%	-2.5%	-0.1%	2.0%	-1.1%	7.9%
O=C(/C=C/c1ccco1)Nc1ccc2c(c1)OCO2	-18.7%	10µM*	6.01µM*	?	0.794µM*	1.78µM*
Cc1nnc(SC(C)C(=O)Nc2ncc(Cl)cc2Cl)n1Cc1ccccc1 (stereo not drawn)	0.2%	-5.9%	-1.2%	-1.4%	-0.1%	2.6%
CCc1ccc(NC(=O)c2cccc(NC3=NC4CS(=O)(=O)CC4S3)c2)cc1 (stereo not drawn)	.	.	13.5µM*	9.0%	8.3%	-0.4%
CCCCCn1c(=N)c(S(=O)(=O)c2ccccc2)cc2c(=O)n3ccccc3nc21	.	-9.6%	2.6%	.	.	.
Cc1ccc(S(=O)(=O)NC(=O)O[C@@H]2C(=O)c3cc(Br)ccc3O[C@H]2c2ccc3c(c2)OCO3)cc1	3.7%	.	.	.	.	.
Cc1ccc(NC(=O)CN(CCc2ccccc2)S(=O)(=O)c2ccccc2)c(C)c1	.	-14.0%	1.4%	.	.	.
CCOC(=O)CSc1ccc(-c2nc3cc(C)c(C)cc3[nH]2)cn1	-13.5%	9.5%	1.07µM*	?	?	?
CCNS(=O)(=O)c1ccc(NC(=O)Nc2ccccc2OC)cc1	2.1%	.	16.9µM*	7.9%	-1.1%	1.7%
COc1cc(NC(=O)c2cc3sccc3n2C)cc(OC)c1	-3.4%	12.6µM*	8.49µM*	5.8µM*	11.9%	-0.6%
CSc1cccc(-n2cc(-c3ccc4c(c3)OCO4)[nH]c2=O)c1	0.1%	?	21.3µM*	?	?	4.8%
Brc1ccc(-c2cn3ccccc3n2)s1	?	7.08µM*	0.757µM*	0.651µM*	0.355µM*	1µM*
COc1ccccc1NC(=O)c1sc2nc3n(c(=O)c2c1C)N=C(c1cccc(Br)c1)CS3	.	.	-2.6%	.	.	.
CCN1/C(=C\C=C(C(C)=O)C(C)=O)Sc2ccccc21	-1.2%	17.0%	-17.9%	18.9%	-1.9%	-7.6%
SMILES	Luc counter	SMN2 splice up	FLuc modulator	ELG1 genotoxic	Rab9 promoter act	NPC1 prom act
OCCNc1nc(Nc2ccc(Br)cc2)nc2ccccc12	9.2%	-19.0%	16.9µM*	-7.7%	0.4%	-7.3%
CC(=O)c1cccc(NC(=O)c2ccc3c(c2)OCO3)c1	.	.	26.9µM*	15.8%	?	?
CCc1ccc(NC(=O)C2(c3cccs3)CCOCC2)cc1	.	.	-10.3%	.	.	.
COc1ccc(NC(=O)CN(C)C(=O)c2ccc3ccccc3n2)cc1	.	.	.	1.0%	.	.
COc1cc(C(c2c(C)[nH][nH]c2=O)c2c(C)[nH][nH]c2=O)ccc1OC(=O)c1cccc([N+](=O)[O-])c1	3.1%	-8.4%	1.2%	0.1%	-7.6%	-3.6%
CN1CCc2nc(NC(=O)c3cccc(OC(F)F)c3)sc2C1	-0.9%	16.0%	10.7µM*	?	21.7%	24.2%
CCOC(=O)c1c(S(=O)(=O)N2CCC(C(=O)NCc3cccc(C)c3)CC2)c(C)n(C)c1C	.	.	-8.3%	.	.	.
Cc1ccc(NC(=O)C2OCCc3ccccc32)cc1C (stereo not drawn)	-0.6%	.	15.1µM*	?	?	23.6%
Cc1ccc2ccc3cc(C(=O)Nc4ccc(C)c(F)c4)nc3c2[nH]1	.	.	-8.5%	.	.	.
CCOc1ccc2nc(SCC(=O)N(C)C3CCS(=O)(=O)C3)[nH]c2c1 (stereo not drawn)	.	.	-13.4%	2.0%	13.6%	-3.0%
Cc1ccc2nc3ccc(N4CCCC4)nn3c(=O)c2c1	-2.6%	15.8µM*	10.7µM*	?	1.58µM*	2.24µM*
O=C(Oc1ccccc1)N1CCC2(CC1)CCN(c1ccccc1)CC2	1.0%	-44.9%	.	.	.	.
OCc1cn(-c2ccccc2)nc1-c1cc2ccccc2o1	3.9%	7.94µM*	1.69µM*	?	1.26µM*	2.51µM*
CCC(C)Sc1oc(-c2ccco2)nc1S(=O)(=O)c1ccc(Cl)cc1 (stereo not drawn)	.	-13.6%	-1.2%	.	.	.
COc1ccc(C2(CNC(=O)C(=O)Nc3ccccc3C)CCCC2)cc1OC	.	-2.0%	4.5%	.	.	.
CCOc1ccc(NC(=O)c2nn(C)c3c2COc2ccccc2-3)cc1	.	.	-14.9%	.	.	.
C/C(=N\O)c1ccc2c3ccccc3n(C)c2c1	-0.9%	39.7%	19µM*	?	?	?
Clc1nc2ccccc2cc1-c1nnn(-c2ccccc2)n1	.	.	2.39µM*	16.4µM*	1.58µM*	3.16µM*
Cc1nc2c(ccc3nc(NC(=O)c4ccc(S(=O)(=O)N(C)C)cc4)sc32)s1	-0.6%	18.8%	2.69µM*	2.4%	2.1%	-2.9%
Cc1ccc(C)c(CSc2nc3ncccc3[nH]2)c1	.	.	-17.3%	.	.	.
Nc1nc(-c2ccccc2)c(N=Nc2ccccc2Cl)s1	-2.8%	-15.5%	?	3.2%	-2.2%	-1.6%
Clc1ccc(CSc2snnc2-c2ccccc2)c(Cl)c1	-9.2%	?	13.5µM*	?	20.1%	?
CCOC(=O)Nc1cc(C(=O)OC)ccc1C	-1.3%	19.4%	-1.1%	9.9%	0.5%	0.0%
